The nature of test [1]: qHTS RealTime-Glo MT Cell Viability Assay in HEK293 cells - 0 hour (AID 1224880). Further: top concentration of the series differs between compounds; nearly all actives have a fitted effect of over 45% in size. Put shortly: (§1)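 HEK293 + NanoLuc + prosubstrate, 600 cells/well; 5 h, 37 C/5% CO2; compound 23 nL in DMSO by pintool; 37 C; luminescence read at 0, 8, 16, 24, 32 and 40 h time points.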
For orientation: In qHTS, concentration-response curves come from the screen itself.

Test [2] can be described thus: A CellTox Green Cytotoxicity Assay to monitor cytotoxicity in HEK293 cells - 8 hour (AID 1224884). Further: nearly all actives have a fitted effect of over 35% in size. Put shortly: (§2)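 Tox21 screen in HEK293: membrane-impermeant cyanine dye fluoresces on binding dead-cell DNA; compound pinned 5 h post-seeding, plates held at 37 C, signal read repeatedly through 40 h.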
Test [3] in a line: qHTS RealTime-Glo MT Cell Viability Assay in HepG2 cells - 16 hour (AID 1224885). Further: nearly all actives have a fitted effect of over 50% in size. Summed up:
(§3)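 Compound treatment began 5 h after plating HepG2 cells (600/well) with NanoLuc luciferase and prosubstrate. Plates stayed at 37 C for 40 h; luminescence was captured at six time points, 0 h through 40 h.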

A short description of test [4]: qHTS RealTime-Glo MT Cell Viability Assay in HEK293 cells - 24 hour (AID 1224886). Further: top concentration of the series differs between compounds; nearly all actives have a fitted effect of over 50% in size. Put shortly:
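Quantitative high-throughput screen of the Tox21 10K library in HEK293: cells and RealTime-Glo reagents plated together, compound added at 5 h, luminescence monitored through 40 h at 37 C.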

The nature of test [5]: qHTS RealTime-Glo MT Cell Viability Assay in HEK293 cells - 8 hour (AID 1224887). Further: top concentration of the series differs between compounds; nearly all actives have a fitted effect of over 50% in size. Put shortly:
as §1

A short description of test [6]: A CellTox Green Cytotoxicity Assay to monitor cytotoxicity in HEK293 cells - 16 hour (AID 1224888). Further: nearly all actives have a fitted effect of over 35% in size. Put shortly: as §2
Test [7] in a line: qHTS RealTime-Glo MT Cell Viability Assay in HepG2 cells - 0 hour (AID 1224889). Further: nearly all actives have a fitted effect of over 50% in size. Summed up: as §3
Test [8] can be described thus: A CellTox Green Cytotoxicity Assay to monitor cytotoxicity in HepG2 cells - 8 hour (AID 1224890). Further: nearly all actives have a fitted effect of over 45% in size. Summed up: (§4)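 Measurements at 0, 8, 16, 24, 32 and 40 h of treatment captured CellTox Green fluorescence in HepG2 cells that had been co-plated with reagent and preincubated 5 h at 37 C/5% CO2.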
Test [9] is described as follows: qHTS assay to identify small molecule antagonists of the estrogen receptor alpha (ER-alpha) signaling pathway using the BG1 cell line in the presence of 0.1 nM 17-beta-estradiol - cell viability counter screen (AID 1259241). Further: nearly all actives have a fitted effect of over 40% in size. Summed up: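 Cells were plated and left 24 hr, compounds in DMSO were pinned in, 17beta-estradiol was added to 0.1 nM final, and after 22 hr CellTiter-Fluor reagent was added for 30 min before fluorescence was read.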

Test [10] is described as follows: qHTS assay to identify small molecule antagonists of the androgen receptor (AR) signaling pathway using the MDA cell line in the presence of 0.5 nM R1881 - cell viability counter screen (AID 1259242). Further: nearly all actives have a fitted effect of over 45% in size. Put shortly: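 Concentration-response screen of compounds for toxicity in MDA-kb2 reporter cells: 16 hr at 37C with 0.5 nM R1881, endpoint live-cell protease fluorescence measured in the reporter wells.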

A short description of test [11]: qHTS assay to identify small molecule HDAC inhibitors (AID 1259364).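 Further: wild-type HCT-116 cells with endogenous class I/II HDAC activity; top concentration of the series differs between compounds; nearly all actives have a fitted effect of over 45% in size.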 Summed up:
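Screening used wild-type human colon HCT-116 cells incubated overnight, dosed with compounds for 2 hours, and assayed with a homogeneous luminogenic HDAC I/II reagent for 30 minutes at room temperature.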

The nature of test [12]: qHTS assay to identify small molecule HDAC inhibitors - cell viability counter screen (AID 1259365). Summed up:
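Counter screen in wild-type HCT-116 cells: compounds dissolved in DMSO are pin-transferred onto overnight-plated cells and left 2hr at 37C. ATP-based CellTiter-Glo luminescence then measures viable cells.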

Test [13] is described as follows: qHTS assay to identify small molecule agonists of the sonic hedgehog signaling (Shh) pathway - cell viability counter screen (AID 1259366). Further: nearly all actives have a fitted effect of over 50% in size. Further: potency means the concentration at half of the fitted maximal effect. Put shortly: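 Cells are plated at 2,000 per well and left 4hr at 37C, 5% CO2 before compound addition. After 23hr of treatment, CellTiter-Fluor reagent is added for 1hr at 37C and fluorescence is measured.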
Test [14] is described as follows: qHTS assay to identify small molecule antagonists of the sonic hedgehog signaling (Shh) pathway - cell viability counter screen (AID 1259367). Further: nearly all actives have a fitted effect of over 55% in size. Summed up:
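Viability was read by CellTiter-Fluor fluorescence in the same wells, reagent added 23 hr into compound treatment and incubated 1 hr at 37C. The 3T3 Gli1-Luc reporter cells (2,000/well) received conditioned medium after compound and ran 24 hr.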

A short description of test [15]: A CellTox Green Cytotoxicity Assay to monitor cytotoxicity in HEK293 cells - 32 hour (AID 1224881). Further: nearly all actives have a fitted effect of over 40% in size. Put shortly: as §2
Test [16] is described as follows: A CellTox Green Cytotoxicity Assay to monitor cytotoxicity in HepG2 cells - 32 hour (AID 1224883). Further: nearly all actives have a fitted effect of over 50% in size. Summed up:
as §4

A short description of test [17]: qHTS assay to identify small molecule phospholipidosis (PLD) inducers (AID 1259344; active means well fitted curve in the direction sought with a large enough effect; an effect the other way counts as inactive or inconclusive). Put shortly:
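Phospholipid accumulation was scored by imaging: fixed, Hoechst-counterstained HepG2 cells stained with LipidTOX Red after 24 h compound exposure at 37 C. Read-outs were pit count and pit intensity per well or per cell, with amiodarone and DMSO controls.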

Test [18] can be described thus: A CellTox Green Cytotoxicity Assay to monitor cytotoxicity in HepG2 cells - 0 hour (AID 1224882). Further: nearly all actives have a fitted effect of over 35% in size. Put shortly:
as §4

In test [19] the target is Androgen receptor (Homo sapiens) (UniProt P10275). In words: qHTS assay to identify small molecule antagonists of the androgen receptor (AR) signaling pathway using the MDA cell line in the presence of 0.5 nM R1881 (AID 1259243). Further: nearly all actives have a fitted effect of over 50% in size. Summed up: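 With R1881 held at 0.5 nM (final), compound effects on MMTV-luciferase expression in MDA-kb2 cells were scored by luminescence after a 16 hr, 37C incubation.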
Androgen receptor (Homo sapiens), sequence (P10275 whole entry, looked up): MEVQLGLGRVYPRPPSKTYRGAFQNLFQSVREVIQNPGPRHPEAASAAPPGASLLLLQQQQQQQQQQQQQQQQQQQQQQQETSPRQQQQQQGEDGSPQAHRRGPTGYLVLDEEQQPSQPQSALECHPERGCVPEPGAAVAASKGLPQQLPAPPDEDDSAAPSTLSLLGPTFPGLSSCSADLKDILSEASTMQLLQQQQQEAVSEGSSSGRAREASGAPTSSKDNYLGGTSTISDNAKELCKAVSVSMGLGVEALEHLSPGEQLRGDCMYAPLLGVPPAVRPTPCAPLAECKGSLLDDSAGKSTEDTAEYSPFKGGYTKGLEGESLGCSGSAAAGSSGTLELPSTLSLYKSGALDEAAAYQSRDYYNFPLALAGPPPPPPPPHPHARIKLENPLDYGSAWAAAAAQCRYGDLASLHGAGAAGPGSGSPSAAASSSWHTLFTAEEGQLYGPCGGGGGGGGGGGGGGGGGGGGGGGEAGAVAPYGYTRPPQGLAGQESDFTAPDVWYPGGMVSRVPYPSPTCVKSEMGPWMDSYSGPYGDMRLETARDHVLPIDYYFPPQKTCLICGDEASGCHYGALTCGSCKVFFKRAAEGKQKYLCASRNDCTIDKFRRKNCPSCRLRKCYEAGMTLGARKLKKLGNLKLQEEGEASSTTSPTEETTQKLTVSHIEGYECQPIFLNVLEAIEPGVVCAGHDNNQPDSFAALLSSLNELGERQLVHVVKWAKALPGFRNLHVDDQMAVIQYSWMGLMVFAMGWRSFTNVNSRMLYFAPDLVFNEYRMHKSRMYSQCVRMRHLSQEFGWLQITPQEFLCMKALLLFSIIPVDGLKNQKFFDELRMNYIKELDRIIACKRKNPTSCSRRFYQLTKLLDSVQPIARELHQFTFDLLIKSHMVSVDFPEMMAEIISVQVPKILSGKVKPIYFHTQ

In test [20] the target is Estrogen receptor (Homo sapiens) (UniProt P03372). The test can be described thus: qHTS assay to identify small molecule antagonists of the estrogen receptor alpha (ER-alpha) signaling pathway using the BG1 cell line in the presence of 0.1 nM 17-beta-estradiol (AID 1259244). Further: nearly all actives have a fitted effect of over 50% in size. Put shortly:
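Compounds were tested against 0.1 nM (final) 17beta-estradiol in VM7Luc4E2 cells, which express full-length ER-alpha and an ERE-luciferase reporter; luminescence was recorded following 22 h exposure.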

Unmarked numbers belong to inactive results. Inconclusive results are not listed. Activity calls are given as the source filed them. Unless noted, the call rests on the fitted dose curve; in most records, active means well fitted curve in the direction sought with a large enough effect in the repeat runs; inconclusive means weak or mixed curves; inactive means no such curve, though single readings can be large; an effect the other way counts as inactive or inconclusive.
On the % scale 0 is the no-effect control and ±100 the full control effect.

Estrogen receptor (Homo sapiens), sequence (P03372 whole entry, looked up): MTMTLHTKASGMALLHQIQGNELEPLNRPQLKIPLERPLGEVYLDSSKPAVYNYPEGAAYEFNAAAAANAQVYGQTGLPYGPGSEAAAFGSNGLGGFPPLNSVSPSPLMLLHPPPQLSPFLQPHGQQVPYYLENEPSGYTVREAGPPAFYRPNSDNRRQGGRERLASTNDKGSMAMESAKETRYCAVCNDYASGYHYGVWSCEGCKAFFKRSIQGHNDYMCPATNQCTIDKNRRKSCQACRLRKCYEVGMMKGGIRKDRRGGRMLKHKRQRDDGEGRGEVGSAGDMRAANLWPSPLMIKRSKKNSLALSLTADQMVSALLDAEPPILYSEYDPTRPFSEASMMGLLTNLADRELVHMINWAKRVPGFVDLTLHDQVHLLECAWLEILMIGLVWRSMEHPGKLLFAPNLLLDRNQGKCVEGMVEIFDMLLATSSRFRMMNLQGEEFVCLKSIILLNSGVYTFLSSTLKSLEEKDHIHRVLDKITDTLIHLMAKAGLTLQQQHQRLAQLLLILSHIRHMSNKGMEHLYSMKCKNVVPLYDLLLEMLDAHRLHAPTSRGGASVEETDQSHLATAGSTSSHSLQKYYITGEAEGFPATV

For `O=S(=O)(O)CCN1CCN(CCO)CC1`, the Potency entry in test [1], in [2], in [4], in test [5], in [7] and in test [9] was “inactive” in each case. Further, the Potency entry in [11], in [13] and in test [14] was “inactive” each time. The outcome in test [3], in [6], in [8], in [10] and in [12] was inactive.

Turning to `NCCN1CCOCC1`, the Potency result in test [1], in test [15], in test [16], in test [2], in [4] and in [5] was “inactive” in each case. Besides, the Potency entry in test [7], in [9], in test [11], in [13] and in [14] was “inactive” throughout. Moreover, the outcome in [3], in test [6], in test [8], in [10] and in test [12] was inactive.

As for `C=Cc1ccccn1`, the Potency entry in test [1], in test [15], in test [16], in test [2], in [4] and in [5] was “inactive” throughout. Besides, the Potency result in test [7], in test [9], in test [11], in [13] and in [14] was “inactive” throughout. Besides, the result in [3], in test [6], in test [8] and in test [12] was inactive.

Regarding `N[C@@H](COP(=O)(O)O)C(=O)O`, the activity change, negative = cytotoxicity in [1] is 12.6% [at 15.8 µM]; in test [4], 1.75% [at 15.8 µM]; in [5], 10.1% [at 15.8 µM]; in [7] it was -1.1% [at 15.8 µM]; in test [9], 0.527% [at 19 µM]; in test [12] it was 0.384% [at 19 µM]. In addition, the cytotoxicity increase was -6.18% [at 15.8 µM] in [15], -0.733% [at 15.8 µM] in [16], -2.54% [at 15.8 µM] in test [2] and 3.11% [at 15.8 µM] in test [8]. Besides, in test [3], the activity change, negative = cytotoxic is 1.13% [at 15.8 µM]. Also, the activity change in [6] was -5.61% [at 15.8 µM]. In test [17], the outcome was inactive. The activity change, negative = inhibition in test [11] was -0.0158% [at 19 µM]. Also, the viability change, negative = cytotoxic in test [13] is -4.16% [at 19 µM]; in test [14], 5.61% [at 19 µM].

As to `CCN(C)C(=O)Oc1cccc([C@H](C)N(C)C)c1`, the Potency entry in test [15], in test [16], in test [2], in test [4], in [5] and in test [7] was “inactive” in each case. In addition, the Potency result in test [9], in test [19], in test [20], in test [11], in [13] and in test [14] was “inactive” in each case. Moreover, the compound was classed as inactive in [18], in [3], in test [6], in test [8], in test [10] and in [17]. Further, in [12], the compound was classed as inactive.

`O=C(CCN1CCN(CCO)CC1)N1c2ccccc2Sc2ccc(C(F)(F)F)cc21`: the Potency entry in test [1], in [15], in test [16], in test [2], in test [4] and in [5] was “inactive” throughout. Also, the Potency result in test [7], in test [9], in test [19], in test [20], in test [11] and in test [13] was “inactive” each time. Further, the outcome in test [3], in test [6], in test [8], in [17] and in test [12] was inactive.

For `O=C(c1ccc(O)cc1)c1ccc(O)c(O)c1O`, the Potency entry in [1], in [15], in test [16], in test [2], in test [4] and in test [5] was “inactive” in each case. Besides, in test [7], the Potency entry was “inactive”. In addition, the compound was classed as inactive in test [3], in test [6], in test [8], in test [10] and in test [12]. For the same compound, the Potency in test [13] is 30.8 µM (active).

Take `O=P(O)(O)OP(=O)(O)O`: the Potency result in test [1], in test [15], in test [16], in test [4], in test [5] and in [7] was “inactive” in each case. The Potency result in test [9], in test [11], in test [13] and in test [14] was “inactive” throughout. Further, the call in [3], in test [6], in test [8], in test [10], in [17] and in test [12] was inactive.

Values taken from PubChem BioAssay (Tox21).
